“And” between values parts separate entries of the source, which are not always exact repeats. Identical values can stand only once. A number with no mark means an inactive call. Records with an inconclusive call do not appear. Entries that show only a call come without a potency. The source made the active and inactive calls. Unless noted, calls follow the shape of the dose curve; as a rule, active = well fitted curve in the direction sought with a large enough effect; inconclusive = small, poorly fitted or top-dose-only effect, or another doubt; inactive = no such curve, though single readings can be large; an effect the other way counts as inactive or inconclusive.
What was measured:
[1] = biological target: Mitogen-activated protein kinase 10 (Mus musculus) (UniProt Q61831); assay: JNK3 AlphaScreen Assay (AID 530; active = well fitted curve in either direction with a large enough effect, not every such curve was filed as active;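 also: kinase came from lysate of stimulated human HepG2 cells; signal reports phosphorylation of biotinylated GST-cJun 1-79 at Ser73 with 10 µM ATP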)
In short: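 Room-temperature AlphaScreen kinase assay; pre-activated HepG2 lysate as JNK3 source, biotin-GST-cJun(1-79) substrate, 10 uM ATP, compound 15 min preincubation.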

[2] = Cell Viability - NIH 3T3 (AID 541); details: NIH 3T3 cell viability, qHTS; activity change, negative = cytotoxicity: at 92.2 µM (top of the series); also: nearly all actives have a fitted effect of over 25% in size; also: potency is read from the fitted curve at half-maximal effect
In short: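 NIH 3T3 mouse embryo fibroblasts (1000 cells/well) were plated in complete medium and treated with compound for 40 hr at 37 °C. Viability was read as intracellular ATP by CellTiter-Glo luminescence; AC50 values came from Hill-equation fits of concentration-response data.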

[3] = Cell Viability - HUV-EC-C (AID 542); also: nearly all actives have a fitted effect of over 35% in size; also: potency is read from the fitted curve at half-maximal effect
In short: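 HUV-EC-C normal human vascular endothelial cells, 1000 cells/well, pre-incubated 5 hr at 37 °C, then exposed to compounds for 40 hr at 37 °C in complete medium. Viability measured as intracellular ATP by CellTiter-Glo luminescence; AC50 from Hill fits.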

[4] = Cell Viability - H-4-II-E (AID 543); also: nearly all actives have a fitted effect of over 35% in size; also: potency is read from the fitted curve at half-maximal effect
In short: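 Rat hepatoma H-4-II-E cells (1500/well) were plated, incubated 5 hr at 37 °C, then exposed to compounds for 40 hr at 37 °C. Cellular ATP was read by CellTiter-Glo luminescence; AC50 came from Hill-equation fits of concentration-response data.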

[5] = Cell Viability - Renal Proximal Tubule (AID 545); details: renal proximal tubule cells viability, primary cells of rat origin; activity change, negative = cytotoxicity: at 91.7 µM (top of the series); also: nearly all actives have a fitted effect of over 40% in size; also: potency is read from the fitted curve at half-maximal effect
In short: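 Primary rat renal proximal tubule cells (1000/well) were treated with compounds for 40 hr at 37 °C in complete medium. Intracellular ATP was measured by CellTiter-Glo luminescence, and AC50 values came from Hill-equation fits of concentration-response data.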

[6] = Cell Viability - Mesenchymal (AID 546); details: mesenchymal cells viability, qHTS; activity change, negative = cytotoxicity: at 91.7 µM (top of the series);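 also: cells exposed to compound for 40 hours before reading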; also: potency is read from the fitted curve at half-maximal effect
In short: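 AC50 values reflect the drop in intracellular ATP in a human kidney mesenchymal line derived from normal glomeruli. Treatment lasts 40 hr at 37 °C in complete medium, and the signal comes from CellTiter-Glo luminescence.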

[7] = Cellular Toxicity (caspase-3) HUV-EC-C (AID 656)
In short: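 HUV-EC-C endothelial cells, 1000/well, were pre-incubated 5 hr at 37°C, then exposed to compounds for 16 hr at 37°C. Caspase-Glo 3/7 luminescence was read after 20 min at room temperature. AC50 came from Hill fits, normalized to DMSO and 100 uM tamoxifen.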

[8] = Cellular Toxicity (caspase-3) SHSY5Y (AID 657)
In short: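 SH-SY5Y human neuroblastoma cells (1500/well) were treated with compounds for 16 h at 37 °C, then Caspase-Glo 3/7 luminescence was read after 1 h at room temperature. Data normalized to DMSO and 10 uM staurosporine; AC50 from Hill fits.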

[9] = Cellular Toxicity (caspase-3) BJ (AID 658)
In short: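 Readout: Caspase-Glo 3/7 luminescence increase in BJ cells after 16 hr treatment at 37 °C. Staurosporine and tamoxifen served as positive controls; AC50 values came from Hill modelling of data normalized to DMSO and 10 uM staurosporine.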

[10] = Cellular Toxicity (caspase-3) MRC-5 (AID 659)
In short: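 Concentration-dependent caspase 3/7 activation is measured in human normal lung fibroblasts (MRC-5) following 16-hour treatment. AC50 values come from standard Hill-equation modeling of luminescence normalized to DMSO and 10 uM staurosporine.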

[11] = Cellular Toxicity (caspase-3) Mesangial (AID 660); details: Potency: caspase-3 activation;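 also: cells exposed to compound for 16 h before the caspase read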; also: potency is read from the fitted curve at half-maximal effect
In short: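 Human renal glomerular mesangial cells (1000/well) were treated with compounds for 16 h at 37 °C in complete medium, then caspase 3/7 activity was read by Caspase-Glo luminescence. Data were normalized to DMSO and 100 uM tamoxifen; AC50 from Hill fits.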

[12] = Cellular Toxicity (caspase-3) H-4-II-E (AID 663); details: H-4-II-E rat hepatoma, scaled: DMSO 0%, 100 µM tamoxifen 100%; at 92.2 µM (top of the series);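 also: cells exposed to compound for 16 hr before readout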
In short: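 Apoptosis induction is scored as increased luminescence from caspase 3/7 substrate cleavage in rat hepatoma H-4-II-E cells exposed to compound for 16 hr. Activity is scaled between DMSO and 100 uM tamoxifen.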

[13] = Cellular Toxicity (caspase-3) Hek293 (AID 664); details: HEK293 caspase-3 activation, DMSO = 0%, 100 µM tamoxifen = 100%; at 92.2 µM (top of the series);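 also: cells exposed to compound for 16 h at 37 °C before readout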
In short: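 HEK293 cells were exposed to compounds in complete medium for 16 hr at 37 °C, then caspase-3/7 activity was read by Caspase-Glo 3/7 luminescence after 20 min at room temperature. Data normalized to DMSO and 100 uM tamoxifen; AC50 from Hill fits.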

[14] = Cellular Toxicity (caspase-3) N2a (AID 665); details: Potency: caspase-3 activation;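 also: compound exposure lasted 16 h at 37 °C before readout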; also: potency is read from the fitted curve at half-maximal effect
In short: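 Mouse N2a neuroblastoma cells (1500/well) were treated with compounds for 16 h at 37 °C, then caspase-3/7 activity was read by Caspase-Glo luminescence after 1 h at room temperature. Data were normalized to DMSO and 10 uM staurosporine; AC50 from Hill fits.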

[15] = Cellular Toxicity (caspase-3) NIH 3T3 (AID 666);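 also: caspase signal read after 16 h compound exposure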; also: potency is read from the fitted curve at half-maximal effect
In short: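 Mouse NIH 3T3 fibroblasts (1000 cells/well) were treated with compound for 16 hr at 37°C in complete medium; caspase-3/7 activity was read by Caspase-Glo luminescence. Normalized to DMSO and 100 uM tamoxifen; AC50 from Hill fits.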

[16] = Cell Viability - N2a (AID 540); details: N2a mouse neuroblastoma cell viability; activity change, negative = cytotoxicity: at 92.2 µM (top of the series); also: nearly all actives have a fitted effect of over 45% in size; also: potency is read from the fitted curve at half-maximal effect
In short: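 Mouse neuroblastoma N2a cells (1500/well) were preincubated 5 hr at 37 °C, then exposed to compounds for 40 hr at 37 °C in complete medium. Viability was read as intracellular ATP by CellTiter-Glo luminescence; AC50 from Hill fits.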

[17] = biological target: Glucocorticoid receptor (Homo sapiens) (UniProt P04150); assay: GR-GFP Redistribution (AID 450;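 active = compounds whose dose series gives a full or clear partial fitted curve of increased nuclear translocation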; also: potency is read from the fitted curve at half-maximal effect); details: U2OS GR-GFP nuclear translocation, laser cytometry, 2 h
Chain of Glucocorticoid receptor (Homo sapiens) (P04150 whole entry, looked up, the tested form may be a part): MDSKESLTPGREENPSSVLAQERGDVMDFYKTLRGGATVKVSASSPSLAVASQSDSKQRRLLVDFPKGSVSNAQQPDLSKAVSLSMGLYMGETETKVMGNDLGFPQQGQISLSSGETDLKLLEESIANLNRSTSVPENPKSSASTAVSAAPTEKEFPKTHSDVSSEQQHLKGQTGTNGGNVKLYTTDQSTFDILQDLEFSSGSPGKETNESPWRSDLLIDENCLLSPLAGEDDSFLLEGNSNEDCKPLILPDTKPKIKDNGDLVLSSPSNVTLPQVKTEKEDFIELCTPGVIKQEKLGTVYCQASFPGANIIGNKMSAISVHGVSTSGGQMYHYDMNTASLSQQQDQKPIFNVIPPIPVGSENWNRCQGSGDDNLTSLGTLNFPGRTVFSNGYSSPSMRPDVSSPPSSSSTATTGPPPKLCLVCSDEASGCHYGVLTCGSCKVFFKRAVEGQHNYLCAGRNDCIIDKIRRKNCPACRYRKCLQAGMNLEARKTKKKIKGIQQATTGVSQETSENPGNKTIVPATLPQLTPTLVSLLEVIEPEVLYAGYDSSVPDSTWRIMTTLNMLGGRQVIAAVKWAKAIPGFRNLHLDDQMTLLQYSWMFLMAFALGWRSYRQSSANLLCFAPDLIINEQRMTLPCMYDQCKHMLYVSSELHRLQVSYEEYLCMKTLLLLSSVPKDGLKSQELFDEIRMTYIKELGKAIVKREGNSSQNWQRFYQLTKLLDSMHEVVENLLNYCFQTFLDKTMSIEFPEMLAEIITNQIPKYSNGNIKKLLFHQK

[18] = biological target: Glucocorticoid receptor (Homo sapiens) (UniProt P04150); assay: GR-EFC Redistribution (AID 451; calls by dose curve; also: potency is read from the fitted curve at half-maximal effect); details: CHO-K1 GR-EFC translocation, beta-gal luminescence, 2 h
In short: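 Translocation of GR-ED fusion to nuclear EA restores b-gal, read by luminescence after 1 h room-temperature detection. Engineered CHO-K1 biosensor cells, 1,000/well, exposed 2 h at 37 C to titrations up to 46 uM final.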

[19] = biological target: 3',5'-cyclic-AMP phosphodiesterase 4B (Homo sapiens) (UniProt Q07343); assay: qHTS Assay for Inhibitors of PDE-IV (AID 607; active = well fitted activation curve with a large enough effect in the main read-out, with a control signal flat, not every such curve was filed as active)
Chain of 3',5'-cyclic-AMP phosphodiesterase 4B (Homo sapiens) (Q07343 whole entry, looked up): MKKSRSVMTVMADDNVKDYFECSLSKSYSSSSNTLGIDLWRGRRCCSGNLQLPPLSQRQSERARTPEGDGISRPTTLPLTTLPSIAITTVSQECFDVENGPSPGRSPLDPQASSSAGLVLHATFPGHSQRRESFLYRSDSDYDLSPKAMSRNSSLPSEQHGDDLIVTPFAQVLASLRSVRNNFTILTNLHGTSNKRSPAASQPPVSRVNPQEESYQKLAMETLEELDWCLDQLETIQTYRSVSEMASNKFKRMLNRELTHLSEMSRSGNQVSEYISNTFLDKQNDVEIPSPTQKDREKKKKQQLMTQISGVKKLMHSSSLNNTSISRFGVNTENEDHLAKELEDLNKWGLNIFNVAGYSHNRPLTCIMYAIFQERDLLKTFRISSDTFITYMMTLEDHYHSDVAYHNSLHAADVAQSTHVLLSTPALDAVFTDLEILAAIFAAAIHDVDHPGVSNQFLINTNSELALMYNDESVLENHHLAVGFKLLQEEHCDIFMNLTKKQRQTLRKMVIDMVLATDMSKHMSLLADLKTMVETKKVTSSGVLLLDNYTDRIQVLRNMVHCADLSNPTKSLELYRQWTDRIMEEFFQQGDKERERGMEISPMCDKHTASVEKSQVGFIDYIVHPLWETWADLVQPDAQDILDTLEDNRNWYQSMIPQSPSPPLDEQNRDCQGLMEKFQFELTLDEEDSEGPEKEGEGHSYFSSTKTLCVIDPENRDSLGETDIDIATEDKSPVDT
In short: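 ACTOne HEK293 cells carry a modified cAMP-gated CNG channel and express endogenous PDE4; plated 1000 cells/well, compounds up to 22.9 uM final. Membrane-potential dye fluorescence (ex 535/em 590) was read; parental cells received 10 uM forskolin + 100 uM RO 20-1724.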

Nc1ccc(O)c([N+](=O)[O-])c1
Potency [1]: inactive
Potency [2]: 25.1 µM (active)
Potency [3]: inactive
Potency [4]: inactive
activity change, negative = cytotoxicity [5]: 0.95%
Potency [6]: inactive
outcome [7]: inactive
outcome [8]: inactive
outcome [9]: inactive
outcome [10]: inactive
Potency [11]: inactive
caspase-3 activation [12]: 4.05%
caspase-3 activation [13]: 0.408%
Potency [14]: inactive
Potency [15]: inactive

S=c1[nH]c2ccccc2s1
Potency [1]: inactive
Potency [16]: inactive
activity change, negative = cytotoxicity [2]: -146% (active)
Potency [3]: inactive
Potency [4]: inactive
activity change, negative = cytotoxicity [5]: -20.5%
Potency [6]: inactive
outcome [7]: inactive
outcome [8]: inactive
outcome [9]: inactive
outcome [10]: inactive
Potency [11]: inactive
caspase-3 activation [12]: 0.172%
caspase-3 activation [13]: 1.33%
Potency [14]: inactive
Potency [15]: inactive

C#C[C@]1(O)CC[C@H]2[C@@H]3CCc4cc(O)ccc4[C@H]3CC[C@@]21C
Potency [1]: inactive
Potency [16]: inactive
Potency [2]: inactive
Potency [4]: 20 µM (active)
Potency [6]: inactive
outcome [7]: inactive
outcome [8]: inactive
outcome [9]: inactive
outcome [10]: inactive
Potency [11]: inactive
caspase-3 activation [12]: 3.92%
caspase-3 activation [13]: -0.747%
Potency [14]: inactive
Potency [15]: inactive

CN(C)c1ccc(C(=C2C=CC(=[N+](C)C)C=C2)c2ccccc2)cc1
Potency [17]: > 46 µM
Potency [18]: > 9.22 µM
activity change, negative = inhibition [1]: -22.8% [at 11.4 µM]
Potency [16]: 0.0316 µM (active)
Potency [2]: 0.2 µM (active)
Potency [3]: 6.31 µM (active)
Potency [4]: 0.0794 µM (active)
Potency [5]: 0.2 µM (active)
Potency [6]: 0.316 µM (active)
outcome [19]: inactive
outcome [7]: inactive
Potency [11]: 1.26 µM (active)
caspase-3 activation [12]: -4.63% (active)
caspase-3 activation [13]: -9.3% (active)
Potency [14]: 0.0794 µM (active)
Potency [15]: 1 µM (active)

CCCCCCCC/C=C\CCCCCCCC(=O)NCCO
Potency [17]: > 46 µM
Potency [18]: > 46 µM
Potency [1]: inactive

CC(C)NCC(O)COc1cccc2ccccc12 (stereo not given)
Potency [1]: inactive
Potency [16]: inactive
Potency [4]: 39.8 µM (active)
outcome [7]: inactive
outcome [8]: inactive
outcome [9]: inactive
outcome [10]: inactive
Potency [11]: inactive
caspase-3 activation [12]: 12.6%
caspase-3 activation [13]: 0.268%
Potency [14]: inactive
Potency [15]: inactive

N=C1N=C(N)c2cc3ccccc3cc21
Potency [1]: inactive
activity change, negative = cytotoxicity [16]: -112% (active)
activity change, negative = cytotoxicity [2]: -134% (active)
Potency [3]: 50.1 µM (active)
Potency [4]: 31.6 µM (active)
activity change, negative = cytotoxicity [5]: -85.8% (active)
activity change, negative = cytotoxicity [6]: -91.8% (active)
Potency [11]: inactive
caspase-3 activation [12]: 153% (active)
caspase-3 activation [13]: 9.9%

O=C1CN(/N=C/c2ccc([N+](=O)[O-])o2)C(=O)N1
Potency [1]: inactive
Potency [16]: 31.6 µM (active)
activity change, negative = cytotoxicity [2]: -97.7% (active)
Potency [3]: inactive
Potency [6]: inactive
outcome [7]: inactive
outcome [8]: inactive
outcome [9]: inactive
outcome [10]: inactive
Potency [11]: inactive
caspase-3 activation [12]: -0.519%
caspase-3 activation [13]: -0.37%
Potency [14]: inactive
Potency [15]: inactive

Cn1cc(C2=C(c3ccc(Cl)cc3Cl)C(=O)NC2=O)c2ccccc21
Potency [17]: > 46 µM
Potency [18]: > 46 µM
Potency [1]: inactive
outcome [19]: inactive

CCCOC(=O)c1ccc(O)cc1
Potency [1]: inactive
Potency [16]: inactive
Potency [2]: inactive
Potency [3]: inactive
Potency [4]: inactive
activity change, negative = cytotoxicity [5]: -13.5% and -15.2%
Potency [6]: inactive
outcome [7]: inactive
outcome [8]: inactive
outcome [9]: inactive
outcome [10]: inactive
Potency [11]: inactive
caspase-3 activation [12]: 1.99% and 0.213%
caspase-3 activation [13]: 0.939% and -1.18%
Potency [14]: inactive
Potency [15]: inactive

Reference: PubChem BioAssay (NCATS)
